From PubChem BioAssay
Compounds with a hit are over-represented: about 19% of the library has one in this group of screens.
KB-V1 MDR tox – qHTS assay for MDR1-selective chemotherapeutics: Primary screen using the drug-selected MDR subline cells KB-V1; KB-V1 MDR cells viability, CellTiter-Glo, 72 h; Potency, µM (series often up to 46.1 µM), most hits filed as cytotoxic; actives 3.4% (n = 400,000); AID 1347076, 2019; note: nearly all actives have a fitted effect of over 60% in size
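KB-V1, DMEM (no phenol red) + 10% FBS; cpd pin-transferred, titration series; 72 h, 37 degrees C; CellTiter-Glo, luminescence. Data normalized, curve-fit.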
DT40 TDP1 CPT – qHTS for Inhibitors of human tyrosyl-DNA phosphodiesterase 1 (TDP1): qHTS in cells in presence of CPT; Potency, µM (top dose mostly 46.2 µM), for inactives: at the top dose activity change, negative = growth inhibition, most hits filed as inhibitors; actives 12% (n = 420,000); chicken DT40 Tdp1-/-;hTDP1 cells + 20 nM CPT, ATP luminescence, 48 h; AID 686979, 2013; note: nearly all actives have a fitted effect of over 55% in size
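Chicken DT40 Tdp1-/- cells stably complemented with human TDP1 were seeded at 400 cells/well in medium containing 20 nM camptothecin, exposed to pin-transferred compounds, and grown at 37 °C for at least 48 hr. Viability was read as ATP luminescence.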
KB-3-1 cytotox – qHTS assay for MDR1-selective chemotherapeutics: Primary screen using the parental adenocarcinoma cell KB-3-1; AID 1347075, 2019; KB-3-1 viability, CellTiter-Glo ATP luminescence, 72 h; actives 1.4% (n = 400,000); Potency, µM (doses to about 46.1 µM), hits mostly cytotoxic; note: nearly all actives have a fitted effect of over 60% in size
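72 h, 37 °C compound treatment of KB-3-1 parental cells; CellTiter-Glo added, 10 min, luminescence read. Data corrected against DMSO-only plates and normalized before curve fitting.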
HT1080 IDH1KD tx – qHTS for induction of synthetic lethality in tumor cells producing 2HG: qHTS for the HT-1080-IDH1KD cell line; HT-1080 IDH1 knockdown viability, ATP luminescence, 48 h; Potency, µM (doses to about 46.1 µM), for inactives: at the highest dose activity, negative = toxicity, most hits filed as cytotoxic; actives 2% (n = 360,000);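 note: 0% = DMSO wells and -100% = cell-free medium wells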
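Viability of IDH1-knockdown HT-1080 fibrosarcoma cells was assessed by CellTiter-Glo after 48 h at 37 °C with titrated compound; concentration-effect curves were classified by fit quality and response size.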
TDP1 cell noCPT – qHTS for Inhibitors of human tyrosyl-DNA phosphodiesterase 1 (TDP1): qHTS in cells in absence of CPT; AID 686978, 2013; actives 15% (n = 420,000); Potency, µM (titrated, usually from 46.2 µM), for the others: at the top dose activity change, negative = growth inhibition, most hits filed as inhibitors; DT40 Tdp1-/- hTDP1 cells, no CPT, ATP luminescence, 48 h; note: nearly all actives have a fitted effect of over 55% in size
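Growth kinetics read by CellTiter-Glo luminescence after ≥48 hr at 37 °C. Cells: DT40 Tdp1-/- stably carrying human TDP1, 400 per well, compound exposure in the absence of CPT (DMSO vehicle).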
HT1080-NT tox – qHTS for induction of synthetic lethality in tumor cells producing 2HG: qHTS for the HT-1080-NT fibrosarcoma cell line. HT-1080-NT fibrosarcoma viability, CellTiter-Glo ATP luminescence, 48 h. Potency, µM (top dose mostly 46.1 µM), for inactives: at the highest dose activity, negative = less viability, most hits filed as cytotoxic. actives 1.6% (n = 360,000). AID 686970, 2013;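 note: NT is the 2HG producing partner of a matched IDH1 knockdown line; 0% = DMSO-treated cells and -100% = media-only wells without cells; nearly all actives have a fitted effect of over 55% in size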
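HT-1080-NT; 750 cells/well; 5% FBS RPMI; 48 h compound, 37 degrees C; CellTiter-Glo luminescence; curve fitting and curve-class assignment.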
Active calls of the source: *; i = inactive; u = inconclusive; x = no result shown; [ ] = dose if it differs, or a comment. Calls come from the whole dose curve; as a rule, active = well fitted curve in the direction sought with a large enough effect; inconclusive = small, poorly fitted or top-dose-only effect, or another doubt; inactive = no such curve, though single readings can be large; an effect the other way counts as inactive or inconclusive. Unless noted, % is set by controls: 0 for no effect and ±100 for the full control effect; potency is the fitted concentration of half-maximal effect.

SMILES | KB-V1 MDR tox | DT40 TDP1 CPT | KB-3-1 cytotox | HT1080 IDH1KD tx | TDP1 cell noCPT | HT1080-NT tox
COC(=O)c1sc(NC(=O)COc2cccnc2[N+](=O)[O-])c(C(=O)OC)c1C | i | -29% | i | -12% | -24% | -3%
Fc1ccc(-c2nnc(CN3CCN(c4ccccn4)CC3)o2)cc1 | i | -4% | i | x | -14% | x
Cc1cccc(N(Cc2ccccc2)C(=O)CSC(C)C(=O)Nc2cc(C)on2)c1 (stereo unspecified) | 15µM* | u | u | -26% | 18µM* | 1%
O=S(=O)(Nc1nnc(C2CC2)s1)c1ccccc1 | i | 5% | i | 3% | -22% | 6%
O=S(=O)(NCCNCC=Cc1ccc(Br)cc1)c1cccc2cnccc12 | u | 10µM* | u | x | 14µM* | x
O=C(c1ccc2c(=O)n(-c3ccccc3)c(=S)[nH]c2c1)N1CCN(c2ccccc2)CC1 | i | 15µM* | i | -9% | 12µM* | 1%
O=C(NCC1(c2ccccc2)CCCC1)c1ccc(Br)o1 | i | u | i | -3% | 23µM* | 2%
O=C(Nc1ccc(N2CCOCC2)cc1Cl)C1CCN(C(=O)OCc2ccccc2)CC1 | i | u | i | u | 16µM* | u
O=C(O)c1ccccc1C(=O)NCC(O)COc1ccc(Cl)cc1 (stereo unspecified) | i | 0% | i | 4% | -14% | 4%
O=c1[nH]c(=O)n(CCCc2ccccc2)cc1-c1ccccc1 | 13µM* | -28% | i | 24% | -26% | 8%
Cc1cccc(N(Cc2ccccc2)C(=O)Cc2ccc(S(=O)(=O)N3CCOCC3)s2)c1 | u | u | i | 4% | 23µM* | 1%
COC(=O)[C@@]12C[C@@H](CC(=O)N3CCN(C(=O)C4CC4)CC3)C(=O)N(Cc3ccc4c(c3)OCO4)C1=CCC(C)(C)C2 | i | u | u | -8% | 16µM* | -2%
CN(Cc1cccc(Cl)c1Cl)C(=O)c1cccc(S(=O)(=O)N2CCN(Cc3ccccc3)CC2)c1 | i | u | u | -12% | 16µM* | -14%
Cc1ccc(Cn2c(SC(C)C(N)=O)nc3ccccc3c2=O)cc1 (stereo unspecified) | i | -7% | i | -12% | u | -3%
CC(=O)C(C(c1ccccc1)c1c[nH]c2ccccc12)[N+](=O)[O-] (stereo unspecified) | u | 6.5µM* | 7.3µM* | 23µM* | 5.8µM* | u
CCCn1c(C)cc(C(=O)COc2ccc(-c3nnco3)cc2)c1C | u | 4.6µM* | u | -1% | 7.3µM* | -11%
COc1cc(OC)c(OC)cc1CN1CCc2nc(Nc3ccc4c(c3)OCCO4)ncc2C1 | i | 16µM* | i | x | u | x
CN(C)NC1CCS(=O)(=O)C1 (stereo unspecified) | i | -15% | i | 15% | 3% | 2%
COc1ccc(S(=O)(=O)Nc2ccccc2Cl)cc1NC(C)=O | i | -4% | i | -4% | -27% | -10%
Cc1ccc(Cl)cc1NC(=O)c1cnc(N2CCCCC2)c2ccccc12 | i | 18µM* | i | x | 13µM* | x
COc1cc(/C=C2/C(=O)N(c3ccc(C)c(C)c3)N=C2C)cc([N+](=O)[O-])c1O | i | -9% | i | 0% | 23% | 2%
O=C(c1ccco1)N1CCN(C(=O)c2cc(-c3ccccc3)nc3ccccc23)CC1 | i | u | i | -16% | u | -22%
COC(=O)c1[nH]c2cc(OC)c(OC)cc2c1NC(=O)CN1C[C@H]2C[C@@H](C1)c1cccc(=O)n1C2 | i | 18% | i | 6% | -1% | 15%
COc1ccc(-c2cccc(-c3cc(=O)oc4cc(OC)c(OC)c(OC)c34)c2)cc1 | 23µM* | u | u | u | u | u
Cc1ccc(OCCC(=O)OCC(=O)Nc2ccc(C)c(S(=O)(=O)N3CCOCC3)c2)cc1 | i | 0% | i | -8% | 9% | -4%
SMILES | KB-V1 MDR tox | DT40 TDP1 CPT | KB-3-1 cytotox | HT1080 IDH1KD tx | TDP1 cell noCPT | HT1080-NT tox
COC(=O)c1c(N2C(=O)[C@H]3[C@@H](C2=O)[C@]2(C(=O)Nc4c(C)cccc42)N2CCC[C@@H]32)sc(C)c1C | u | 21µM* | u | u | 10µM* | -29%
CCc1cc(=O)oc2c(CNCc3c(F)cccc3Cl)c(O)ccc12 | i | 18µM* | i | 0% | -2% | 9%
O=C(CC1SC(N2CCCC2)=NC1=O)Nc1ccc(C(=O)N2CCN(c3cccc(Cl)c3)CC2)cc1 (stereo unspecified) | i | 15µM* | i | -13% | u | 0%
Cc1ccc(CN2CC(C(=O)Nc3ccc(C)c(S(=O)(=O)N4CCCCC4)c3)CC2=O)cc1 (stereo unspecified) | 21µM* | u | 16µM* | -26% | u | -4%
Oc1cccc(C(O)CNCc2ccc(-c3ccccc3)cc2)c1 (stereo unspecified) | u | 18µM* | u | 21µM* | u | 16µM*
COc1ccc(-c2nnn(CC(=O)N(Cc3cccs3)C(C)C(=O)NCCC(C)C)n2)cc1OC (stereo unspecified) | i | 15µM* | i | -13% | 21µM* | -27%
O=C(C[n+]1cccc(C(=O)Nc2ccccc2)c1)c1ccccc1 | i | u | i | 0% | 18µM* | -5%
CCCC1=C(C(=O)OCC)C(c2cc(Cl)cc(OC)c2OCc2ccccc2)NC(=O)N1 (stereo unspecified) | i | u | i | u | u | u
COc1cccc(C2NC(=S)NC3=C2CCc2ccccc23)c1 (stereo unspecified) | i | u | i | 2% | -26% | -1%
NNC(=O)CSc1cccc2cccnc12 | i | 4% | i | 14% | 3% | 0%
O=[N+]([O-])c1ccc(Cl)c2cccnc12 | u | -26% | u | -14% | u | 0%
O=C(Nc1cccc(-c2nc3ccccc3[nH]2)c1)c1cccc(NC(=O)c2ccco2)c1 | i | 16µM* | u | u | 18µM* | u
COc1ccc(C(=O)NCC(=O)OCc2ccc(F)cc2)cc1 | i | 2% | i | 10% | 1% | 10%
